This note sets out measurements from PubChem BioAssay AID720650 (Broad Institute, 2013).

Unmarked numbers belong to inactive results. Calls of active or inactive are those of the source. The rule behind the calls is not given here. Where only a bound is given, the exact number is not on record here.

The nature of the assay: Biochemical counterscreen for C difficile toxins, absence of UDPG, inhibitor dose response (AID 720650). The settings on record: series mostly up to 19.5 µM; activity change, negative = inhibition: at the top concentration. A general note: Counterscreens check selectivity or assay interference.
As to `COC(=O)Cc1ccc(NC(=S)NCc2ccco2)cc1`, the “activity change, negative = inhibition” value is -4.67%. On the same count and under the same terms, in the case of `CC(C)CN1CCN(CC#Cc2ccccc2)CC1CCO` (stereo unspecified) it was -8.09%; in that of `CCOC(=O)c1ccc(N=c2sc(C(=O)OC)cc(=O)n2CCCN2CCOCC2)cc1`, -1.44%. Consider `COc1ccccc1Nc1nnc(SCc2cc(=O)n3ccsc3n2)s1`, for which the AC50 (as a rule, the concentration giving half of the maximal activity seen) is above 39 µM. `CC(/C=N/n1c(-c2ccncc2)n[nH]c1=S)=C\c1ccco1`: the “activity change, negative = inhibition” value was 10.5%. Take `CCCCn1c(N)c(N(CCOC)C(=O)CSc2nnc(-c3ccco3)n2CC)c(=O)[nH]c1=O`: the “activity change, negative = inhibition” value is 5.63%. Still for that read-out and setting: in the case of `COC(=O)C(C(=O)OC)C(CC(=O)c1ccc(Br)cc1)c1ccccc1` (stereo unspecified) it was -10.2%; in that of `COc1ccccc1CNC(=O)CN(c1ccc(C)cc1)S(=O)(=O)c1c(C)n[nH]c1C`, 2.29%.

With `CC(=O)N1CC[C@@H]2[C@@H](CO)N(C)c3ccc(-c4ccccc4)cc3[C@@H]21`, the AC50 is 7.4 µM (active). `COC(=O)C1=C(c2ccc(F)cc2OCc2ccccc2)C[C@@H]2CC[C@H]1N2C(=O)N1CCCC1`: the “activity change, negative = inhibition” value is -8.05%. Take `COc1ccccc1C(=O)Nc1cccc(Oc2c(F)c(F)c(F)c(F)c2F)c1`: the AC50 was above 39 µM. Regarding `NS(=O)(=O)c1ccc(NC(=S)NCc2ccc3c(c2)OCO3)cc1`, the AC50 was above 39 µM. As to `O=C(c1ccc2c(c1)N(Cc1ccccc1)C(=O)c1ccccc1S2)N1CCCC1`, the AC50 is 16.2 µM (active). In the case of `Cc1ccc(-c2csc(NC(=O)/C=C/c3ccco3)c2C(=O)O)cc1`, the “activity change, negative = inhibition” value is -19.9%.

For the compound `COc1ccccc1-c1cn[nH]c1-c1ccc(O)cc1O`, the AC50 is above 39 µM.

`CCN(CC)S(=O)(=O)c1cc(C(=O)Nc2cccnc2Cl)ccc1Cl`: the “activity change, negative = inhibition” value was -6.46%.
